# From PubChem BioAssay (EPA / NIEHS)
# Results filed as inconclusive are left out. The source made the active and inactive calls. Rule for the calls: active = hit-call score of the fitted dose curve at least 0.9, where 1 is the maximum; inconclusive = response in the unintended direction; inactive = score below 0.9.
# Legend:
# [1] = target: human Peroxisome Proliferator-activated Receptor alpha (PPARa), PPARA (gene 5465) (UniProt Q07869); test: NVS_NR_hPPARa: NovaScreen (NVS) Nuclear Receptor Binding Assay for human Peroxisome Proliferator-activated Receptor alpha (PPARa) (AID 2283359);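 note: activity means loss of TR-FRET signal versus DMSO baseline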
# Chain of human Peroxisome Proliferator-activated Receptor alpha (PPARa), PPARA (gene 5465) (Q07869 whole entry, looked up): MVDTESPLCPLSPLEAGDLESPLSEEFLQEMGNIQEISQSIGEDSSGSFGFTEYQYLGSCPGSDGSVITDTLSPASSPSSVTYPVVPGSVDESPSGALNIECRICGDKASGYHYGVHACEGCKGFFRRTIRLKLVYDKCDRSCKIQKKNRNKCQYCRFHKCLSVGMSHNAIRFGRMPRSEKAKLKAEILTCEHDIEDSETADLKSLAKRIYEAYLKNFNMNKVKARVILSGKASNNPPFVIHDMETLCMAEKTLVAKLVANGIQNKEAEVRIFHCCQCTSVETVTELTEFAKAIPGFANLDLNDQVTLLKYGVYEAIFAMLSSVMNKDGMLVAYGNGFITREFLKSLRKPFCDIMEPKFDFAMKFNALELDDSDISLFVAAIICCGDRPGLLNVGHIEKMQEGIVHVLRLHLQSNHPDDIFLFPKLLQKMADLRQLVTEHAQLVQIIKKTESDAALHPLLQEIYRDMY
# How it was run: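 Loss of TR-FRET binding signal relative to DMSO was measured 1 h after chemical addition to extracted receptor protein. Chemicals were first tested in duplicate at 25 uM, and actives were followed up in concentration series.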
# [2] = target: Nuclear receptor subfamily 1 group I member 2 (Homo sapiens) (UniProt O75469); test: NVS_NR_hPXR: NovaScreen (NVS) Nuclear Receptor Binding Assay for human Pregnane X Receptor (PXR) (AID 2283365);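 note: a drop in FRET signal versus DMSO baseline means the compound binds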
# Chain of Nuclear receptor subfamily 1 group I member 2 (Homo sapiens) (O75469 whole entry, looked up): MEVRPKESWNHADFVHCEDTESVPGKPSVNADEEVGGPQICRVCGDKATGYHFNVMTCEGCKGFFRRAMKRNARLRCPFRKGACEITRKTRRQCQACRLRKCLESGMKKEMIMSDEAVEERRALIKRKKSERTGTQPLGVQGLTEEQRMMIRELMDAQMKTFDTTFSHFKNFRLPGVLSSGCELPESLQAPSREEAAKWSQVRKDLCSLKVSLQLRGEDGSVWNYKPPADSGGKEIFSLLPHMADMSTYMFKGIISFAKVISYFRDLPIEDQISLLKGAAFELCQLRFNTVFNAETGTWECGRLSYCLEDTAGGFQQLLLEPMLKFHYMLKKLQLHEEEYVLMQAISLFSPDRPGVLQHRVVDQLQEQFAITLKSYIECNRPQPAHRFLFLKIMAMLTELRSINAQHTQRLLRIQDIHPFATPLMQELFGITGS
# How it was run: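 Human PXR protein, cell-free; compound added, incubated 2 h, TR-FRET read. Signal decrease vs DMSO = binding. Screened 25 uM duplicate, actives re-run as dilution series.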
# [3] = target: rat Androgen Receptor (AR), Ar (gene 24208) (UniProt P15207); test: NVS_NR_rAR: NovaScreen (NVS) Nuclear Receptor Binding Assay for rat Androgen Receptor (AR) (AID 2283366)
# Chain of rat Androgen Receptor (AR), Ar (gene 24208) (P15207 whole entry, looked up): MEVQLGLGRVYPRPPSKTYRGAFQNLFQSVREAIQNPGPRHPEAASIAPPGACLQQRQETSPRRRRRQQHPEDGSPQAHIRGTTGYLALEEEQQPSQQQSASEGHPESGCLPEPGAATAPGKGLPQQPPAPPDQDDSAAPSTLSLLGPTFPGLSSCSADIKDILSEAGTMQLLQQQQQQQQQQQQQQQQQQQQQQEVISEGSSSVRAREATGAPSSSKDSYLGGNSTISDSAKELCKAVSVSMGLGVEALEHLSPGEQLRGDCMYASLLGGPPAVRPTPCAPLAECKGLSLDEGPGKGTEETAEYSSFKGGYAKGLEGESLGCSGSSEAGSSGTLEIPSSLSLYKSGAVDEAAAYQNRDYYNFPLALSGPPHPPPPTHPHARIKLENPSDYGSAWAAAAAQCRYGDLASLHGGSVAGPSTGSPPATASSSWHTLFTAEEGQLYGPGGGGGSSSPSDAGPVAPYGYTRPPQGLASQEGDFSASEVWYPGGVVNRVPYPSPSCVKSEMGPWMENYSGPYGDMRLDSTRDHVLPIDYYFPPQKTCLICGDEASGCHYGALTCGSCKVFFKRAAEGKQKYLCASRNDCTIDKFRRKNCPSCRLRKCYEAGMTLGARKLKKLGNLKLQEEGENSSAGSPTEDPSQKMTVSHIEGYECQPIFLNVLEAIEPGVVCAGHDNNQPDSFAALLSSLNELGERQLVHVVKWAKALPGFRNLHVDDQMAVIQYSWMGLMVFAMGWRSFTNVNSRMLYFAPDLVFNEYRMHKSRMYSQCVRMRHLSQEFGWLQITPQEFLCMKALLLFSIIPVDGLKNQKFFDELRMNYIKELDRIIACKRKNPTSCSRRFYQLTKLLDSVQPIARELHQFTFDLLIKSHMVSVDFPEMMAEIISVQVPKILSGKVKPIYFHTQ
# Method: NVS_NR_rAR is a biochemical, single-readout assay that uses extracted gene-proteins from Testosterone pre-treated rat prostate in a tissue-based cell-free assay. Measurements were taken 18 hours after chemical dosing in a 96-well plate.NVS_NR_rAR is one of one assay component(s) measured or calculated from the NVS_NR_rAR assay. It is designed to make measurements of radioligand binding, a form of binding reporter, as detected with scintillation counting signals by Filter-based radiodetection technology.Data from the assay component NVS_NR_rAR was analyzed into 1 assay endpoint. This assay endpoint, NVS_NR_rAR, was analyzed in the positive analysis fitting direction relative to DMSO as the negative control and baseline of activity. Using a type of binding reporter, loss-of-signal activity can be used to understand changes in the binding as they relate to the gene Ar. Furthermore, this assay endpoint can be referred to as a primary readout, because the performed assay has only produced 1 assay endpoint. To generalize the intended target to other relatable targets, this assay endpoint is annotated to the nuclear receptor intended target family, where the subfamily is steroidal.
# Binding assays used specific radioligands (tritiated, iodinated) with non-radioactive competitive displacement ligands in agonist or antagonist protocols (as indicated) and various reference compounds and inhibitors to titrate specific binding to receptors and transporters. Most enzyme assays (CYPs, kinases, phosphatases, proteases, HDACs) used recombinant protein and specific substrates (fluorescence mostly, some colorimetric and radioactive) and inhibitors, followed by a biochemical separation of substrate and product. All assays for the biochemical HTS were initially run in duplicate at a single concentration (10 uM for CYP450 assays and 25 uM for all others). […] Each assay was run with positive and negative controls, and concurrent controls on every plate. The follow-up (secondary) screen tested active chemical-pairs in concentration series, as well as a few additional assays not tested in the primary screen, some selected negative inactives, and several cases re-run in the concentration series for confirmatory purposes.
# [4] = target: guinea pig Sigma Receptor, Non-selective Binding, SIGMAR1 (gene 100135589) (UniProt Q60492); test: NVS_OR_gSIGMA_NonSelective: NovaScreen (NVS) Nuclear Receptor Binding Assay for guinea pig Sigma Receptor, Non-selective Binding (AID 2283367)
# Chain of guinea pig Sigma Receptor, Non-selective Binding, SIGMAR1 (gene 100135589) (Q60492 whole entry, looked up): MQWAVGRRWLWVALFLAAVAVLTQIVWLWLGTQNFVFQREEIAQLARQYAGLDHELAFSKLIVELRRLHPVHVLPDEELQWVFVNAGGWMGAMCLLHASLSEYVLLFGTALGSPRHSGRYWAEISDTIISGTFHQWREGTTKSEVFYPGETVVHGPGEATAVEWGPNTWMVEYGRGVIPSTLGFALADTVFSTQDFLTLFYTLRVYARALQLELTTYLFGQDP
# How it was run: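 Guinea pig brain membrane sigma sites were labelled with a radioligand, and bound radioactivity was counted after filtration 1 h post-dose. Compounds were screened at 25 uM in duplicate, then retested as concentration series when active.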
# [5] = target: human Adenosine Transporter (Adot), SLC29A1 (gene 2030) (UniProt Q99808); test: NVS_TR_hAdoT: NovaScreen (NVS) Transporter Assay for human Adenosine Transporter (Adot) (AID 2283368)
# Chain of human Adenosine Transporter (Adot), SLC29A1 (gene 2030) (Q99808 whole entry, looked up): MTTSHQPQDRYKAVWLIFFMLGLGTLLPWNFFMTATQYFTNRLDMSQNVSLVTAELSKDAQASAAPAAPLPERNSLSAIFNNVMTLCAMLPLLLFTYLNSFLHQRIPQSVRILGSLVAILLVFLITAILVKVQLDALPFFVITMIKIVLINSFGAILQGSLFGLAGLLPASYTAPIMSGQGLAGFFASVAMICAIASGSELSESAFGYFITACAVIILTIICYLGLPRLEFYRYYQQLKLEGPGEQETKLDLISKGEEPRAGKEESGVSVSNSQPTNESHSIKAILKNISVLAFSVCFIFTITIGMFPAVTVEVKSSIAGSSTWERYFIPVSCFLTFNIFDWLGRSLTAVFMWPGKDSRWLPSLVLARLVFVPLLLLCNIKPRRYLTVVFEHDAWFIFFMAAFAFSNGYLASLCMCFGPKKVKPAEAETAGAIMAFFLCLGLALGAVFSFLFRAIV
# How it was run: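 Binding displacement on U937 extracted protein, read 1 h post-dose by filtration and scintillation counting. Primary duplicate test at 25 uM, then singleton concentration series with 50 uM top; DMSO baseline.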
# [6] = test system: guinea pig Dopamine Transporter (DAT), gene 100714898; test: NVS_TR_gDAT: NovaScreen (NVS) Transporter Assay for guinea pig Dopamine Transporter (DAT) (AID 2283369);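 note: active compounds lower bound radioligand signal relative to DMSO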
# How it was run: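 Scintillation counts of filter-retained radioligand report binding to guinea pig striatal membranes after 2 h. Activity scored as signal loss relative to DMSO, first at 25 uM in duplicate, then in concentration series to 50 uM.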
# PGR (gene 5241) = PGR (gene 5241) (UniProt P06401); test: NVS_NR_hPR: NovaScreen (NVS) Nuclear Receptor Binding Assay for human Progestron Receptor (PR) (AID 2283360);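 note: active means loss of bound radioligand signal versus DMSO baseline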
# Chain of PGR (gene 5241) (P06401 whole entry, looked up): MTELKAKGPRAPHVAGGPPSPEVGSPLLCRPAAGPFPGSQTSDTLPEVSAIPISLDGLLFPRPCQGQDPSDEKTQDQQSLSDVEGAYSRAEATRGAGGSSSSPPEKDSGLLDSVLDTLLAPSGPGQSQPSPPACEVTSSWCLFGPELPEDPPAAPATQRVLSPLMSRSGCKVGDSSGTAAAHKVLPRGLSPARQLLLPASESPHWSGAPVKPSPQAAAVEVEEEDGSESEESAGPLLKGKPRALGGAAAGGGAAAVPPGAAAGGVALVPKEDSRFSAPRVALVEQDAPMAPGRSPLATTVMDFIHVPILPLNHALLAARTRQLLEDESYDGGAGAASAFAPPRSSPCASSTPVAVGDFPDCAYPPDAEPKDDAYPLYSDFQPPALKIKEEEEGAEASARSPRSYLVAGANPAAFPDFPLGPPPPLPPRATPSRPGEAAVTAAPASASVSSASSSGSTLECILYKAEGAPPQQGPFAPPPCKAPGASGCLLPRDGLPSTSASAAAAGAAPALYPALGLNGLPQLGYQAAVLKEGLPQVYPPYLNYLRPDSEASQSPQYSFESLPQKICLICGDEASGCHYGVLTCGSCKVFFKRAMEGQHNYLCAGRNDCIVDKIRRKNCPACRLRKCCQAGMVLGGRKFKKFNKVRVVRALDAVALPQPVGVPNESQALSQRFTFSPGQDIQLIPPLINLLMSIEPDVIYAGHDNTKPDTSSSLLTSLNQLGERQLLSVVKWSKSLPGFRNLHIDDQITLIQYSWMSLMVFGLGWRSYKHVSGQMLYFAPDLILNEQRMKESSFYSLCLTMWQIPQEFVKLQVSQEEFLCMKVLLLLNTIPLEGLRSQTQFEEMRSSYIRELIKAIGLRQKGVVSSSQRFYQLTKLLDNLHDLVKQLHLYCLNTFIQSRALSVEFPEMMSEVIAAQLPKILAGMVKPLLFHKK
# How it was run: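 T47D lysate; tritiated or iodinated radioligand; scintillation count at 18 h. DMSO = negative control/baseline. Primary: 25 uM, duplicate. Secondary: concentration series for actives.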
# [7] = target: Retinoic acid receptor alpha (Homo sapiens) (UniProt P10276); test: NVS_NR_hRAR_Antagonist: NovaScreen (NVS) Nuclear Receptor Binding Assay for human Retinoic Acid Alpha Receptor Antagonism (RAR) (AID 2283358)
# Chain of Retinoic acid receptor alpha (Homo sapiens) (P10276 whole entry, looked up): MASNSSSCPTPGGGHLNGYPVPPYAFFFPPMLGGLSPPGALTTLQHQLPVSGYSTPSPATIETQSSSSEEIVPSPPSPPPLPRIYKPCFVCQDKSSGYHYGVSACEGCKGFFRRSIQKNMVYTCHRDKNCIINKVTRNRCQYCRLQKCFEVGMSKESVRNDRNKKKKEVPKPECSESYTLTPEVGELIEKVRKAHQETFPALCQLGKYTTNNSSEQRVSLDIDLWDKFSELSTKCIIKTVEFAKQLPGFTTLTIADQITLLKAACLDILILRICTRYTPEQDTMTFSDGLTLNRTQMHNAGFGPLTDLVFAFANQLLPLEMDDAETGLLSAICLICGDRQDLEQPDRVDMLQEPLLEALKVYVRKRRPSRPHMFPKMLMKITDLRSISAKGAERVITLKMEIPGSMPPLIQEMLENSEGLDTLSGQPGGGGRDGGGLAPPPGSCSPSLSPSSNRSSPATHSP
# How it was run: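 RARalpha antagonism was read by TR-FRET as loss of binding signal versus DMSO, 2 h after chemical addition, in a biochemical format. Single-concentration duplicates (25 uM) were run first, and actives were retested in concentration series.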
# [8] = target: Retinoic acid receptor alpha (Homo sapiens) (UniProt P10276); test: NVS_NR_hRARa_Agonist: NovaScreen (NVS) Nuclear Receptor Binding Assay for human Retinoic Acid Alpha Receptor Agonism (RAR) (AID 2283361)
# How it was run: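 Agonist-mode TR-FRET binding format using extracted protein, measured at 2 h post-dosing. Initial duplicate single-point screen at 25 uM preceded concentration series for actives; activity was normalized to DMSO baseline.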
# [9] = target: human Thyroid Receptor Alpha (TRa), THRA (gene 7067) (UniProt P10827); test: NVS_NR_hTRa_Antagonist: NovaScreen (NVS) Nuclear Receptor Binding Assay for human Thyroid Receptor Alpha Antagonism (TRa) (AID 2283362)
# Chain of human Thyroid Receptor Alpha (TRa), THRA (gene 7067) (P10827 whole entry, looked up): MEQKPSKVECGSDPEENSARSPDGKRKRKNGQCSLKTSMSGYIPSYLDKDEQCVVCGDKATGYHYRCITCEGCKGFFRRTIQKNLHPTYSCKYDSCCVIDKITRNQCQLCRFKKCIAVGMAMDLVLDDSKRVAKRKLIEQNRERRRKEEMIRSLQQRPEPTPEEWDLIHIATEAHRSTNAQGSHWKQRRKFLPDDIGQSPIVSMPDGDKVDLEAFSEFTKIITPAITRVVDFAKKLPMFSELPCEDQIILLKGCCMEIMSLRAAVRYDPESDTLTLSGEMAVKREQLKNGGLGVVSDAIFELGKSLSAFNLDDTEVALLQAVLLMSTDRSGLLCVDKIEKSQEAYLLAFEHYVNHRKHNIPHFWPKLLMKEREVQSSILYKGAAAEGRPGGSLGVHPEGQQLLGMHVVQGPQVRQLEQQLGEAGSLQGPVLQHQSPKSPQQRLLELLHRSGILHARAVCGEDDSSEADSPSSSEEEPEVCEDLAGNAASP
# How it was run: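 Extracted protein, cell-free; 1 h incubation after dosing; AlphaLISA chemiluminescence binding readout. DMSO = baseline/neg ctrl; signal loss = activity. Primary: duplicate, 25 uM; secondary: conc. series on actives.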
smiles,measurement,setting,value
CN(C)c1ccc(C(=C2C=CC(=[N+](C)C)C=C2)c2ccc(N(C)C)cc2)cc1,AC50,[1],14.7 µM (active)
same,AC50,[2],6.47 µM (active)
same,AC50,[3],6.51 µM (active)
same,AC50,[4],14.8 µM (active)
same,AC50,[5],7.35 µM (active)
same,AC50,[6],7.68 µM (active)
CC(C)(O)c1ccc(CNC(=O)c2cccnc2Oc2ccc3nonc3c2)cc1,outcome,PGR (gene 5241),inactive
C[C@]12CC[C@@H]3c4ccc(O)cc4CC[C@H]3[C@@H]1CC[C@H]2O,outcome,[1],inactive
same,outcome,[2],inactive
same,AC50,[6],0.231 µM (active)
O=C(O)Cc1cc(I)c(Oc2ccc(O)c(I)c2)c(I)c1,outcome,[7],inactive
same,AC50,[1],46.3 µM (active)
same,AC50,PGR (gene 5241),6.44 µM (active)
same,outcome,[2],inactive
CC(C)(c1cc(Br)c(O)c(Br)c1)c1cc(Br)c(O)c(Br)c1,AC50,[1],8.19 µM (active)
same,AC50,PGR (gene 5241),23.9 µM (active)
O=CCCCC=O,outcome,[1],inactive
same,outcome,[2],inactive
Cc1c2ccccc2c(C)c2c1ccc1ccccc12,outcome,[1],inactive
same,AC50,PGR (gene 5241),15.6 µM (active)
CC(C)(C)c1cc(/C=C2\SC(N)=NC2=O)cc(C(C)(C)C)c1O,outcome,PGR (gene 5241),inactive
CCCC(=O)OCCC(C)C,AC50,PGR (gene 5241),17.2 µM (active)
CN1C(=O)N(c2ccccc2Br)Cc2cnc(Nc3ccc4c(c3)OCC(CO)O4)nc21 (stereo unspecified),outcome,[7],inactive
CCCCOC(=O)c1ccc(O)cc1,outcome,[1],inactive
same,outcome,PGR (gene 5241),inactive
same,outcome,[2],inactive
same,outcome,[3],inactive
same,AC50,[4],4.2 µM (active)
same,AC50,[6],25 µM (active)
CN(C[C@@H](CC[N+]12CCC(C3CCCCC3)(CC1)CC2)c1ccc(Cl)c(Cl)c1)C(=O)c1cc(C(F)(F)F)cc(C(F)(F)F)c1,outcome,PGR (gene 5241),inactive
same,AC50,[2],25 µM (active)
CCCCCCCCOC(=O)c1cc(O)c(O)c(O)c1,AC50,[1],19 µM (active)
same,AC50,[5],22.2 µM (active)
NCc1cccc(C2CCN(C(=O)c3ccc(C#Cc4ccccc4F)o3)CC2)c1,AC50,[1],40.8 µM (active)
same,outcome,PGR (gene 5241),inactive
same,AC50,[2],7.85 µM (active)
same,AC50,[3],15.4 µM (active)
same,AC50,[4],13.2 µM (active)
same,AC50,[5],25 µM (active)
same,AC50,[6],10 µM (active)
CN1C(=O)CC[C@H]1c1cccnc1,outcome,PGR (gene 5241),inactive
CC[C@@H]1C[C@H](N(Cc2cc(C(F)(F)F)cc(C(F)(F)F)c2)C(C)=O)c2cc(C(F)(F)F)ccc2N1C(=O)OC(C)C,outcome,PGR (gene 5241),inactive
same,outcome,[8],inactive
CCCCCCCCOc1ccc(C(=O)c2ccccc2)c(O)c1,outcome,[1],inactive
O=C(O)c1ccccc1C(=O)OCc1ccccc1,outcome,[1],inactive
OC12N=C(c3ccccc3)SC1Cc1cc(Cl)ccc12 (stereo unspecified),outcome,[1],inactive
CC/C(=C(/CC)c1ccc(O)cc1)c1ccc(O)cc1,outcome,[1],inactive
same,outcome,PGR (gene 5241),inactive
same,AC50,[5],17.6 µM (active)
CC1=CC(=O)/C(=C(/C)O)C(=O)O1,outcome,PGR (gene 5241),inactive
CCCCCCCCCCCCO,outcome,PGR (gene 5241),inactive
COCC(C)OCC(C)OCC(C)O (stereo unspecified),outcome,PGR (gene 5241),inactive
Clc1cc(Cl)c2c(c1)N=C1CCCCCN1C2,outcome,[1],inactive
same,outcome,PGR (gene 5241),inactive
same,AC50,[4],0.542 µM (active)
CCCCCCCCCCCO,outcome,[1],inactive
same,AC50,[9],28.4 µM (active)
Cc1ncc(CO)c(CO)c1O,AC50,PGR (gene 5241),16.9 µM (active)
C[C@]12CC[C@@H]3c4ccc(O)cc4CC[C@H]3[C@@H]1CCC2=O,outcome,[1],inactive
same,AC50,PGR (gene 5241),0.159 µM (active)
same,outcome,[3],inactive
